PubChem BioAssay (Tox21)
Values joined by “and” are separate entries in the source; they are usually repeats but may differ in a detail not shown here. Equal entries are not always repeated. A number with no mark means an inactive call. Results filed as inconclusive are left out. A call without a number means that no potency is given here. Active and inactive are the calls of the source. Unless noted, calls come from the whole dose curve; as a rule, active = well fitted curve in the direction sought with a large enough effect in the repeat runs; inconclusive = weak or mixed curves; inactive = no such curve, though single readings can be large; an effect the other way counts as inactive or inconclusive.

Key:
[1] = qHTS assay for small molecule agonists of the p53 signaling pathway (AID 651631; calls by dose curve; note: nearly all actives have a fitted effect of over 15% in size)
Method in brief: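 Testing took place in human colorectal HCT-116 cells with stable p53RE-driven beta-lactamase. After 16 h of compound exposure at 37 °C, a FRET substrate was added and fluorescence recorded 2 h later.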

[2] = qHTS assay for small molecules that induce genotoxicity in human embryonic kidney cells expressing luciferase-tagged ATAD5 (AID 651632); note: nearly all actives have a fitted effect of over 15% in size; note: potency is the fitted concentration of half-maximal effect
Method in brief: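 Genotoxicity read-out via ATAD5-luciferase: HEK293T cells, 16 hr compound incubation at 37C, Amplite detection.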

[3] = qHTS assay for small molecule agonists of the p53 signaling pathway - cell viability (AID 651633; calls by dose curve; note: series mostly up to about 83 µM; nearly all actives have a fitted effect of over 30% in size)
Method in brief: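 p53RE-bla cells were treated with compound for 16 hours at 37 C. Cytotoxicity was then measured as CellTiter-Glo luminescence after 30 min at room temperature.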

[4] = qHTS assay for small molecules that induce genotoxicity in human embryonic kidney cells expressing luciferase-tagged ATAD5 - cell viability (AID 651634; calls by dose curve; note: nearly all actives have a fitted effect of over 25% in size)
Method in brief: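 Live-cell protease activity (CellTiter-Fluor, fluorescence) indicates viability. HEK293T cells with luciferase-tagged ATAD5; 15.5 hr compound treatment at 37C.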

[5] = qHTS assay for small molecule disruptors of the mitochondrial membrane potential - cell viability (AID 720634; calls by dose curve; note: nearly all actives have a fitted effect of over 20% in size; note: potency is the fitted concentration of half-maximal effect)
Method in brief: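 Human hepatoma HepG2 cells were treated for 1 hr with test chemicals, then given m-MPI dye and CellTiter-Glo. Cell viability reflects luminescence proportional to cellular ATP.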

[6] = qHTS assay for small molecule disruptors of the mitochondrial membrane potential (AID 720635); note: potency is the fitted concentration of half-maximal effect
Method in brief: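 HepG2 cells exposed to compound 1 hr at 37C, then Mito-MPS dye 30 min. Ratio read of aggregate (540/590 nm) versus monomer (490/535 nm) fluorescence.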

[7] = qHTS assay to test for compound auto fluorescence at 590 nm (red) in HepG2 cells (AID 720674)
Method in brief: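 Seeding: 2,000 HepG2 cells/well, MEM/10% FBS, overnight 37 C. Dosing: compound vs DMSO. Incubation: 1 hr, 37 C, 5% CO2. Read: fluorescence 540 ex/590 em, Rose Bengal sodium as red reference.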

[8] = qHTS assay to test for compound auto fluorescence at 535 nm (green) in HepG2 cells (AID 720675)
[9] = qHTS assay to test for compound auto fluorescence at 460 nm (blue) in HEK293 cells (AID 720678)
Method in brief: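 After cell attachment (4-5 hr, 37C), compounds were pinned onto HEK293 monolayers in 10% dialyzed FBS medium. The blue channel (405/460 nm) was read following overnight culture. Equivalency was calculated against triamterene.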

[10] = qHTS assay to test for compound auto fluorescence at 535 nm (green) in HEK293 cells (AID 720680)
[11] = qHTS assay to test for compound auto fluorescence at 460 nm (blue) in HEK293 cell free culture (AID 720681)
Method in brief: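 Compounds were added to cell-free DMEM with 10% FBS and fluorescence read directly. The blue channel used 405 nm excitation and 460 nm emission, with triamterene as the reference fluorophore.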

[12] = qHTS assay to test for compound auto fluorescence at 535 nm (green) in HEK293 cell free culture (AID 720682)
Method in brief: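 DMEM + 10% FBS, cell-free; cpd or DMSO pinned in; Ex485/Em535 read; output as fluorescein-equivalent signal.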

[13] = qHTS assay to test for compound auto fluorescence at 590 nm (red) in HEK293 cell free culture (AID 720683)
Method in brief: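 Cell-free wells of DMEM with 10% FBS received compound, and intrinsic fluorescence was read at excitation/emission 540/590 nm. Values expressed as equivalence to Rose Bengal sodium.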

[14] = qHTS assay to test for compound auto fluorescence at 590 nm (red) in HepG2 cell free culture (AID 720684)
Method in brief: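 Compound was pinned into wells holding MEM with 10% FBS and no cells, and red fluorescence was read at Ex/Em 540/590 nm. Signal is expressed as auto fluorescence equivalency relative to Rose Bengal sodium.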

[15] = qHTS assay to test for compound auto fluorescence at 460 nm (blue) in HepG2 cell free culture (AID 720685)
Method in brief: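 Compound (23 nL) or DMSO pinned into cell-free MEM with 10% FBS; blue fluorescence read at 405/460 nm excitation/emission, expressed as auto-fluorescence equivalency to triamterene.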

[16] = qHTS assay to test for compound auto fluorescence at 460 nm (blue) in HepG2 cells (AID 720687)
Method in brief: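 HepG2 cells in MEM with 10% FBS, attached overnight at 37 C, were exposed to compound or DMSO for 1 hr at 37 C, 5% CO2. Blue fluorescence was read at 405/460 nm, with triamterene as reference fluorophore.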

[17] = qHTS assay to test for compound auto fluorescence at 535 nm (green) in HepG2 cell free culture (AID 720686)
[18] = molecular target: Glucocorticoid receptor (Homo sapiens) (UniProt P04150); experiment: qHTS assay to identify small molecule agonists of the glucocorticoid receptor (GR) signaling pathway (AID 720691; active = well fitted activation curve with a large enough effect in the signal ratio in the repeat runs, not every such curve was filed as active; the % refers to the signal ratio)
Method in brief: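 Beta-lactamase reporter activity, read as fluorescence intensity, was measured in GR-bla HeLa cells exposed to compounds for 18 h at 37 C and then loaded with LiveBLAzer B/G FRET substrate for 2 h at room temperature.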

[19] = qHTS assay to test for compound auto fluorescence at 590 nm (red) in HEK293 cells (AID 720679)
Method in brief: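 Plates of HEK293 cells (10% dialyzed FBS) are treated with 23 nL compound or DMSO vehicle after a 4-5 hr attachment period, incubated overnight at 37C, and read for red fluorescence at 540/590nm.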

[20] = molecular target: Glucocorticoid receptor (Homo sapiens) (UniProt P04150); experiment: qHTS assay to identify small molecule antagonists of the glucocorticoid receptor (GR) signaling pathway (AID 720692; active = well fitted inhibition curve with a large enough effect in the signal ratio in the repeat runs, not every such curve was filed as active; the % refers to the signal ratio)
Method in brief: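 Fluorescence from cleaved LiveBLAzer B/G FRET substrate reports GRE-driven beta-lactamase in HeLa cells; compounds are tested against 5 nM dexamethasone (final) over 18 h at 37 C, substrate incubation 2 h at room temperature.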

Chain of Glucocorticoid receptor (Homo sapiens) (P04150 whole entry, looked up): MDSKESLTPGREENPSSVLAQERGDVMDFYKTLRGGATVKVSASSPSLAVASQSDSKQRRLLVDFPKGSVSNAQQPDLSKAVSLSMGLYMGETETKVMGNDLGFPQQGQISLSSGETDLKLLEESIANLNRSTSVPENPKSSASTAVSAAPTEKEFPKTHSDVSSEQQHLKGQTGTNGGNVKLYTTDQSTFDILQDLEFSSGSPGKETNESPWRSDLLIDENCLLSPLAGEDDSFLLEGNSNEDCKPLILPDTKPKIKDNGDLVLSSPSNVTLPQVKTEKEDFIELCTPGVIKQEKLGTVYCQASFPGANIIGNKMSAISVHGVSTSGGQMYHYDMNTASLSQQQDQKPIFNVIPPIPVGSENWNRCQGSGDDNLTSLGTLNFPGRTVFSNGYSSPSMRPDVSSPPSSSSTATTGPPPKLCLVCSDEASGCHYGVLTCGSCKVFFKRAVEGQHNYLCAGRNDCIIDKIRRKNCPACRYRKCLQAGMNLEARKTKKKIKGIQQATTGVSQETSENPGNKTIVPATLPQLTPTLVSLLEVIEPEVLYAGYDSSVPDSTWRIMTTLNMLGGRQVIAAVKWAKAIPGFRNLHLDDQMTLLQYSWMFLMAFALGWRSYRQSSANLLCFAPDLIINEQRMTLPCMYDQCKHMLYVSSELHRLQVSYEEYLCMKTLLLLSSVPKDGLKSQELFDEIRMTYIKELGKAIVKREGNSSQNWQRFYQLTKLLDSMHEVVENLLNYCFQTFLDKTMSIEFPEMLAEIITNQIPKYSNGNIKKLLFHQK

Row | Structure (SMILES) | Potency [1] | Potency [2] | Potency [3] | Potency [4] | Potency [5] | Potency [6] | outcome [7] | outcome [8] | Potency [9] | outcome [10] | Potency [11] | outcome [12] | outcome [13] | outcome [14] | Potency [15] | Potency [16] | outcome [17] | Potency [18] | outcome [19] | Potency [20]
1 | CC(=O)Oc1ccc(C(=C2CCCCC2)c2ccc(OC(C)=O)cc2)cc1 | inactive | inactive | inactive | inactive | inactive | inactive | inactive | inactive | inactive | inactive | inactive | inactive | inactive | inactive | inactive | inactive | – | – | – | –
2 | CCCCCCCCCCCC[N+](C)(C)CC(=O)[O-] | inactive | inactive | inactive | inactive | inactive | inactive | inactive | inactive | inactive | inactive | inactive | inactive | inactive | inactive | inactive | inactive | inactive | inactive | – | –
3 | CCC(C(=O)OCCOCCN(CC)CC)c1ccccc1 (configuration not stated) | inactive | inactive | inactive | inactive | inactive | inactive | inactive | inactive | inactive | inactive | – | inactive | inactive | inactive | inactive | inactive | inactive | inactive | inactive | inactive
4 | Cc1oncc1C(=O)Nc1ccc(C(F)(F)F)cc1 | inactive | 5.07 µM (active) and 2.73 µM (active) | inactive | inactive | 61.1 µM (active) | 10.1 µM (active) and 7.7 µM (active) | inactive | inactive | inactive | inactive | inactive | inactive | inactive | inactive | inactive | inactive | inactive | inactive | – | inactive
5 | Cc1ccnc2ccccc12 | inactive | inactive | inactive | inactive | inactive | 19.3 µM (active) | inactive | inactive | inactive | inactive | inactive | inactive | inactive | inactive | inactive | inactive | inactive | inactive | inactive | inactive
6 | CCOC(=O)C(C)Oc1ccc(Oc2nc3ccc(Cl)cc3o2)cc1 (configuration not stated) | inactive | inactive | inactive | inactive | inactive | inactive | inactive | inactive | inactive | inactive | inactive | inactive | inactive | – | inactive | inactive | inactive | inactive | inactive | –
7 | Nc1ccc(S(=O)(=O)O)cc1 | inactive | inactive | inactive | inactive | inactive | – | inactive | inactive | inactive | inactive | inactive | inactive | inactive | inactive | inactive | inactive | inactive | – | inactive | –
